For 40 sequences, PBM binding z-score results are on record in the supplement of paper PMC6555819.

The test system of one assay is PPARg DBDmut IVT, anti-PPARg (DBD mutation: PPARg1 K132A/R137A, NR concentration 270 nM). In words: PBM binding z-score (relative to random genomic background probes); higher = stronger binding; sequences stand for … in GC…GCGATTGACAGCGTAGAATGAAGG
The method, boiled down:
(§1)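 Random background probes are the reference for binding z-scores. These scores derive from regression-normalized fluorescence on custom Agilent 4×180K protein-binding microarrays incubated 1 h with ligand-free nuclear receptor dimers. Binding was detected with antibodies against each partner (one per run).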
GCGACTGGGCCATCAGCAGGTTACCATAACTTAA gave a PBM binding z-score of -1.45.
Same read-out and setting: next, CCGACTGGGGCCGAAAGGTTACCATACCATCCGG: -1.62; GCTCGGAGGACAACGTCAGAGCTTTGTCCGTAGA: -1.23; TCATATTGGTAAAGGTGAAAGTCGAACGATATGA: 1.2.
The same measure, in the same setting: next, TGAATGAGGTTCAAGATCAGGGAACGTGGCGTCG: 0.169; TAGCCTAGGTCATTCAGGGGCCAGGATAGAAAGC: -0.519.
On the same count and under the same terms, as for AGTCAAAGTTCATCTAGGTAATGTAAGATATGCT, the figure is 1.47; as for CGAACTAGGTCACTGACAGGACAGTGAATAGTAA, 0.583; as for GATACAGGGTCAGCTAGAGGCTAGAGTATGGAAA, -0.495.
Regarding TCTAGCAGGCCAGAGGGTAACTCAAGAGGTACGG, the PBM binding z-score is -0.379.
The same measure, in the same setting: as for ATCTCTAGGTAGAGTTCAGTGAAAGATCGATAGA, the figure is 0.623; as for TGAATGAGGTTAAAGTTCAGGGAACGTGGCGTCG, 1.55; as for TCTATTAGATGATTAGGGCAACCGAAACAGCGGA, 0.561.
Still for that read-out and setting: next, ATATGTAGGTTAAGGGTCATTCTGGTTGGTTCGC: 1.76.
Still for that read-out and setting: as for CGTCCAAGGTCAAAGTTCAGTGAAGAGATGACGG, the figure is 1.29.
For GTTCGGAGGACAAGGTCAGAGCTTTGTCCGTAGA, the PBM binding z-score was -1.19.
Consider TCGAGTAGGGTACCAATGGGGCATTCAGCTTTCT, for which the PBM binding z-score was -0.695.
Still for that read-out and setting: as for CGAACTAGGTCAAGAACAGTGAATCTCCGCACGC, the figure is 0.438; as for TCTTGTAGAGCAAAGGTTAAGAAAGCCGAAGCCT, -0.0845; as for CCGACTGGGCCAAAAAGGTCATTGATGCCGATAA, -1.08.
Still for that read-out and setting: as for AAAATGAGGTTACCAAAGATCAGGGAAACGCTTG, the figure is 0.928; as for TCATATAGGTAAACAGGGGAAAGTCCGTAAGTTA, 0.87; as for CCAGAAAGGTGAGAAGGTAACTCAGCCTCGATTA, -0.361.
Still for that read-out and setting: next, GCTTACGGGTCAAAGGTTATTGCATGAATAGAAT: 2.94; CAAACTAGGTCAAATGTCAAAGTCGAGCCAACCA: 1.58; CGAACTAGGTCATCCAGGACAGCGAATACATTGA: 1.48.
In turn, TCATATAGGTAAACAGGTGACAGTCCGTAAGTTA returned a PBM binding z-score of 1.05.
On to GCAGACAGGTGAAACGCAGGTAACACAGGGTGGC, for which the PBM binding z-score was -0.396.
Still for that read-out and setting: next, AGAATGAGCTTATACGTAGATCAGGGAAGAAAGT: 0.438; TCTGCTAGGTCAGTTGGTAAGCTAACGAGCTGCC: 0.0442.
On the same count and under the same terms, next, TCTATTAGTTGATGGGCAACCGACGAGTCCGTTT: 1.05; ACTACTTGGTCAGCTGAGGTCACACACAATTCGG: 1.36; ATCGAAAGGTCGAGCTGAGTATAGAGAAAGGGAA: 0.108.
Regarding TCTGCTAGGTCAGTTGGTCACCTAACGAGCTGCC, the PBM binding z-score turned out to be 0.817.
Sequence CCGACTGGGGCATAAGGTTAGCATAAGCCAGCCC had a PBM binding z-score of -1.75.
Still for that read-out and setting: as for CGAACTAGGTTAGAACAGGACAGTGAAGGATGAT, the figure is 0.101; as for ATACCCAGGTGATCGTGAGGTCGTTGATACTAAC, 0.838.
In turn, TAGCCTAGGGCATGCGGGCCAGTATAGTGTCGGC displayed a PBM binding z-score of -1.43.
Same read-out and setting: as for ATATGTAGGTTAGCTGTGGTCATTCAGACTAGGC, the figure is 2.03; as for TCTAGCAGGCCAGAGAGTCACTCAAGAGGTACGG, -1.33.

The next assay has as its system PPARg homodimer (NR concentration 180 nM). The description is as above. The method, boiled down:
as §1
As for GCGACTGGGCCATCAGCAGGTTACCATAACTTAA, the PBM binding z-score is -0.551.
In turn, CCGACTGGGGCCGAAAGGTTACCATACCATCCGG gave a PBM binding z-score of 0.848.
The sequence GCTCGGAGGACAACGTCAGAGCTTTGTCCGTAGA came in with a PBM binding z-score of -2.11.
Same read-out and setting: as for TCATATTGGTAAAGGTGAAAGTCGAACGATATGA, the figure is 1.15.
The same measure, in the same setting: next, TGAATGAGGTTCAAGATCAGGGAACGTGGCGTCG: -0.0825.
In turn, TAGCCTAGGTCATTCAGGGGCCAGGATAGAAAGC returned a PBM binding z-score of 1.31.
On the same count and under the same terms, next, AGTCAAAGTTCATCTAGGTAATGTAAGATATGCT: 2.6; CGAACTAGGTCACTGACAGGACAGTGAATAGTAA: 1.33.
GATACAGGGTCAGCTAGAGGCTAGAGTATGGAAA: the PBM binding z-score was found to be 2.09.
Same read-out and setting: next, TCTAGCAGGCCAGAGGGTAACTCAAGAGGTACGG: 0.0885; ATCTCTAGGTAGAGTTCAGTGAAAGATCGATAGA: 0.95; TGAATGAGGTTAAAGTTCAGGGAACGTGGCGTCG: 1.98.
With TCTATTAGATGATTAGGGCAACCGAAACAGCGGA, the PBM binding z-score amounted to 0.156.
Still for that read-out and setting: next, ATATGTAGGTTAAGGGTCATTCTGGTTGGTTCGC: 4.67; CGTCCAAGGTCAAAGTTCAGTGAAGAGATGACGG: 3.79.
The same measure, in the same setting: as for GTTCGGAGGACAAGGTCAGAGCTTTGTCCGTAGA, the figure is 1.25; as for TCGAGTAGGGTACCAATGGGGCATTCAGCTTTCT, -0.571.
For CGAACTAGGTCAAGAACAGTGAATCTCCGCACGC, the PBM binding z-score was determined as 1.15.
Still for that read-out and setting: as for TCTTGTAGAGCAAAGGTTAAGAAAGCCGAAGCCT, the figure is 0.283; as for CCGACTGGGCCAAAAAGGTCATTGATGCCGATAA, 2.17.
AAAATGAGGTTACCAAAGATCAGGGAAACGCTTG registered a PBM binding z-score of 0.63.
Still for that read-out and setting: next, TCATATAGGTAAACAGGGGAAAGTCCGTAAGTTA: 1.18; CCAGAAAGGTGAGAAGGTAACTCAGCCTCGATTA: 1.15.
As to GCTTACGGGTCAAAGGTTATTGCATGAATAGAAT, the PBM binding z-score turned out to be 3.22.
Still for that read-out and setting: next, CAAACTAGGTCAAATGTCAAAGTCGAGCCAACCA: 2.71; CGAACTAGGTCATCCAGGACAGCGAATACATTGA: 1.78.
As for TCATATAGGTAAACAGGTGACAGTCCGTAAGTTA, the PBM binding z-score turned out to be 0.856.
On the same count and under the same terms, as for GCAGACAGGTGAAACGCAGGTAACACAGGGTGGC, the figure is -0.0973; as for AGAATGAGCTTATACGTAGATCAGGGAAGAAAGT, -0.99.
Sequence TCTGCTAGGTCAGTTGGTAAGCTAACGAGCTGCC gave a PBM binding z-score of -0.393.
Same read-out and setting: as for TCTATTAGTTGATGGGCAACCGACGAGTCCGTTT, the figure is 0.547; as for ACTACTTGGTCAGCTGAGGTCACACACAATTCGG, 4.02.
Still for that read-out and setting: as for ATCGAAAGGTCGAGCTGAGTATAGAGAAAGGGAA, the figure is 0.956.
Consider TCTGCTAGGTCAGTTGGTCACCTAACGAGCTGCC, for which the PBM binding z-score turned out to be 0.461.
Still for that read-out and setting: next, CCGACTGGGGCATAAGGTTAGCATAAGCCAGCCC: -0.109; CGAACTAGGTTAGAACAGGACAGTGAAGGATGAT: 0.487; ATACCCAGGTGATCGTGAGGTCGTTGATACTAAC: 0.843.
The same measure, in the same setting: as for TAGCCTAGGGCATGCGGGCCAGTATAGTGTCGGC, the figure is -1.51; as for ATATGTAGGTTAGCTGTGGTCATTCAGACTAGGC, 1.37.
The same measure, in the same setting: as for TCTAGCAGGCCAGAGAGTCACTCAAGAGGTACGG, the figure is -0.979.
